Data as given in PubChem BioAssay (NCATS).
A number with no mark means an inactive call. Records with an inconclusive call do not appear. The source made the active and inactive calls. The call rests on the fitted dose curve; in most records, active means well fitted curve in the direction sought with a large enough effect; inconclusive means small, poorly fitted or top-dose-only effect, or another doubt; inactive means no such curve, though single readings can be large; an effect the other way counts as inactive or inconclusive.

target: Tyrosine-protein phosphatase non-receptor type substrate 1 (Homo sapiens) + Leukocyte surface antigen CD47 (Homo sapiens) (UniProt P78324+Q08722); experiment: CD47-SIRPalpha protein protein interaction - Alpha assay qHTS validation (AID 1347059); conditions: AlphaScreen CD47-His/biotin-SIRPalpha binding, LOPAC; series mostly up to 38.3 µM; activity change, negative = inhibition: at the top concentration;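 further: bead proximity luminescence from CD47 binding SIRPalpha after compound preincubation with SIRPalpha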; on activity change, negative = inhibition: on the % scale 0 is the no-effect control and ±100 the full control effect
Sequence (P78324 whole entry, looked up): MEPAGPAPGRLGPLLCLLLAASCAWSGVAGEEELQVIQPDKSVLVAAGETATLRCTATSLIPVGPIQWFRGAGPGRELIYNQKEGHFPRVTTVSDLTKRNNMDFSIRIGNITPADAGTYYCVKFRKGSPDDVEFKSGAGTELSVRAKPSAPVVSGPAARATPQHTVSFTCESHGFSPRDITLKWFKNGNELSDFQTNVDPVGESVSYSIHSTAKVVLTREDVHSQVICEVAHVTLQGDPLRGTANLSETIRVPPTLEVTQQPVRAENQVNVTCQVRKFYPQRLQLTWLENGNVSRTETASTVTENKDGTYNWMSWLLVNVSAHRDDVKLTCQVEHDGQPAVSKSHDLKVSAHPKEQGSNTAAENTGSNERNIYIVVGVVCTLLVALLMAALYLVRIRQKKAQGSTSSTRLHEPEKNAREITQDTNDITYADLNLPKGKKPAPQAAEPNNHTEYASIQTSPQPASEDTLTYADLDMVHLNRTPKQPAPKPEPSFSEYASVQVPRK
Sequence (Q08722 whole entry, looked up): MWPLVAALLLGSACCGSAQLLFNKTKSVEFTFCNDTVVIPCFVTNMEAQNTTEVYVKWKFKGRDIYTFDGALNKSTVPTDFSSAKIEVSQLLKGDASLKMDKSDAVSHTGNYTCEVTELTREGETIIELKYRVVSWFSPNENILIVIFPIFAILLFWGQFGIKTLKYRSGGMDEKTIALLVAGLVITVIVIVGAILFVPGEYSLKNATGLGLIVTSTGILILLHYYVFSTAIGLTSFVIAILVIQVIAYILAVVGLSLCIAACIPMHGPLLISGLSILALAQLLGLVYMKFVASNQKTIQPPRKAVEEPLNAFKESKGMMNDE
Procedure, shortened: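 Biotinylated Avi-tagged SIRPalpha (25 nM) preincubated 30 min with compound, then His-tagged CD47 (12.5 nM) added 30 min; AlphaScreen with Ni-NTA acceptor and streptavidin donor beads. PBS pH 7.4, 0.05% IGEPAL, room temperature; 7-point titrations.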
Potency means the concentration at half of the fitted maximal effect.

SMILES | activity change, negative = inhibition | Potency
NCCS(=O)(=O)O | 5.83% | 
CNCCCC12CCC(c3ccccc31)c1ccccc12 | 0.94% | 
COc1cc2nc(N3CCN(C(=O)C4COc5ccccc5O4)CC3)nc(N)c2cc1OC (centres undefined) | -8.34% | 
CC(C)NCC(O)c1ccc(O)c(O)c1 (centres undefined) | 0.314% | 
CN(C)CCC=C1c2ccccc2C=Cc2ccccc21 | -0.458% | 
Cn1c(=O)c2[nH]cnc2n(C)c1=O | -0.254% | 
COC(=O)Nc1nc2ccc(C(=O)c3cccs3)cc2[nH]1 | -2.21% | 
O=C1c2c(O)ccc(O)c2C(=O)c2c(NCCNCCO)ccc(NCCNCCO)c21 |  | 826 nM (active)
Cc1cc(C(C)(C)C)cc(C)c1CC1=NCCN1 | -6.12% | 
COc1ccccc1OCC(O)CN1CCN(CC(=O)Nc2c(C)cccc2C)CC1 (centres undefined) | 2.44% | 
NC12CC3CC(CC(C3)C1)C2 | 0% | 
CCC1(C)CC(=O)NC1=O (centres undefined) | 0.208% | 
Clc1ccccc1C(c1ccccc1)(c1ccccc1)n1ccnc1 | -20.1% | 
NC(=O)NO | 3.13% | 
NCCCCCC(=O)O | 0% | 
CCc1cccc2c3c([nH]c12)C(CC)(CC(=O)O)OCC3 (centres undefined) | -0.624% | 
CN1C(C(=O)Nc2ccccn2)=C(O)c2ccccc2S1(=O)=O | -12.3% | 
COc1cc2c(c(OC)c1OC)-c1ccc(OC)c(=O)cc1[C@@H](NC(C)=O)CC2 | -1.5% | 
CN(C)C(=O)C(CCN1CCC(O)(c2ccc(Cl)cc2)CC1)(c1ccccc1)c1ccccc1 | 0.164% | 
COc1nc(C)nc(Cl)c1NC1=NCCN1 | 1.19% | 
Cc1ccc(C(=O)Nc2ccc(S(=O)(=O)O)c3cc(S(=O)(=O)O)cc(S(=O)(=O)O)c23)cc1NC(=O)c1cccc(NC(=O)Nc2cccc(C(=O)Nc3cc(C(=O)Nc4ccc(S(=O)(=O)O)c5cc(S(=O)(=O)O)cc(S(=O)(=O)O)c45)ccc3C)c2)c1 | -19.1% | 
OCCN1CCN(CCCN2c3ccccc3Sc3ccc(C(F)(F)F)cc32)CC1 | -20.4% | 
C[C@](N)(Cc1ccc(O)c(O)c1)C(=O)O | 0.213% | 
NC(=O)OCC(COC(N)=O)c1ccccc1 | 0.552% | 
NC(CO)C(=O)NNCc1ccc(O)c(O)c1O (centres undefined) |  | 13100 nM (active)
O=C(c1ccc(F)cc1)C1CCN(CCn2c(=O)[nH]c3ccccc3c2=O)CC1 | -1.18% | 
Cc1cc(C(C)(C)C)c(O)c(C)c1CC1=NCCN1 | 2.02% | 
COc1cc2nc(N(C)CCCNC(=O)C3CCCO3)nc(N)c2cc1OC (centres undefined) | -3.22% | 
CCCCc1oc2ccccc2c1C(=O)c1cc(I)c(OCCN(CC)CC)c(I)c1 | -27.9% | 
COc1cc2nc(N3CCN(C(=O)c4ccco4)CC3)nc(N)c2cc1OC | 0.14% | 

target: Parathyroid hormone/parathyroid hormone-related peptide receptor (Homo sapiens) (UniProt Q03431); experiment: qHTS for PTHR1 Agonists: Optimization Screen against the NCGC LOPAC library (AID 1347079); conditions: HEK293 GP2 PTHR1 GloSensor cAMP luminescence, 1 h; series mostly up to 57.1 µM; activation: at the top concentration;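 further: GloSensor cAMP luminescence in HEK-293 GP2 cells expressing human PTHR1 with IBMX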; on activation: 0% is about no effect
Sequence (Q03431 whole entry, looked up): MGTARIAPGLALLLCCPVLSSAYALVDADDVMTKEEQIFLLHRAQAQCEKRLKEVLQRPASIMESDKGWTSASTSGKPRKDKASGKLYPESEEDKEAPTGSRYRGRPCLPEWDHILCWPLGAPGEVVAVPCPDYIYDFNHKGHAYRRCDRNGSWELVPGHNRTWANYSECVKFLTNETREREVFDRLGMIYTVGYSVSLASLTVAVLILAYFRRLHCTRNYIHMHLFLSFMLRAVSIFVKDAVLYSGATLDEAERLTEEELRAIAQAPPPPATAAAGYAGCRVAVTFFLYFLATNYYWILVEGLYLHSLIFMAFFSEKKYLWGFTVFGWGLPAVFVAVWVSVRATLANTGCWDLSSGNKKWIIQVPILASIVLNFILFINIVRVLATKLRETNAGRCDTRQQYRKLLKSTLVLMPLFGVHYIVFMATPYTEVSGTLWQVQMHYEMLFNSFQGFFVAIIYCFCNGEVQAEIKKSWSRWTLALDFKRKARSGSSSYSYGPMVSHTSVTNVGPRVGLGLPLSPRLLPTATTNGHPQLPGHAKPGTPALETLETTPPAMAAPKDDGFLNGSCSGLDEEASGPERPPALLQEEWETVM
Procedure, shortened: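 Compounds were tested across a qHTS titration. PTHR1-expressing GP2 cells report cAMP rises via GloSensor luminescence after 1 hr compound exposure at 37C with IBMX present.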

SMILES | activation | Potency
NCCS(=O)(=O)O | -11.3% | 
CNCCCC12CCC(c3ccccc31)c1ccccc12 | -20.1% | 
COc1cc2nc(N3CCN(C(=O)C4COc5ccccc5O4)CC3)nc(N)c2cc1OC (centres undefined) | 16% | 
CC(C)NCC(O)c1ccc(O)c(O)c1 (centres undefined) |  | 11.9 nM (active)
CN(C)CCC=C1c2ccccc2C=Cc2ccccc21 | -15.4% | 
O=C1c2c(O)ccc(O)c2C(=O)c2c(NCCNCCO)ccc(NCCNCCO)c21 | 1% | 
Cc1cc(C(C)(C)C)cc(C)c1CC1=NCCN1 | 4.49% | 
COc1ccccc1OCC(O)CN1CCN(CC(=O)Nc2c(C)cccc2C)CC1 (centres undefined) | -20% | 
NC12CC3CC(CC(C3)C1)C2 | 66.2% | 
CN1CCN(CCCN2c3ccccc3Sc3ccc(Cl)cc32)CC1 | -10.8% | 
CCC1(C)CC(=O)NC1=O (centres undefined) | -27.8% | 
NC(=O)NO | 23.7% | 
NCCCCCC(=O)O | 7.33% | 
CCc1cccc2c3c([nH]c12)C(CC)(CC(=O)O)OCC3 (centres undefined) | 14.7% | 
COc1cc2c(c(OC)c1OC)-c1ccc(OC)c(=O)cc1[C@@H](NC(C)=O)CC2 | -5.02% | 
CN(C)C(=O)C(CCN1CCC(O)(c2ccc(Cl)cc2)CC1)(c1ccccc1)c1ccccc1 | 10.6% | 
COc1nc(C)nc(Cl)c1NC1=NCCN1 | -29.5% | 
C[C@](N)(Cc1ccc(O)c(O)c1)C(=O)O | -6.98% | 
NC(=O)OCC(COC(N)=O)c1ccccc1 | -50.8% | 
NC(CO)C(=O)NNCc1ccc(O)c(O)c1O (centres undefined) | 16% | 
O=C(c1ccc(F)cc1)C1CCN(CCn2c(=O)[nH]c3ccccc3c2=O)CC1 | 3.4% | 
Cc1cc(C(C)(C)C)c(O)c(C)c1CC1=NCCN1 | -31.3% | 
CCCCc1oc2ccccc2c1C(=O)c1cc(I)c(OCCN(CC)CC)c(I)c1 | -31.8% | 
COc1cc2nc(N3CCN(C(=O)c4ccco4)CC3)nc(N)c2cc1OC | -8.98% | 
